Laboratory results reported in PubChem BioAssay (NCI).
This is part of a sample that, as a whole, favours compounds with a hit. Of some 79,000 tested, about 15% had one in any assay. Values without a mark were called inactive. Calls of active or inactive are those of the source. No stated cut-off is given here; in the data, active means growth inhibition above about 70%; inactive means the rest.

Assay: NCI Yeast Anticancer Drug Screen. Data for the mlh1 rad18 strain (AID 175)
Conditions: S. cerevisiae mlh1 rad18 strain growth inhibition, stronger effect = higher value
Method: Growth inhibition of yeast strains with defined genetic alterations is measured as a screen for potential anti-cancer activity. Selected strains with alterations in DNA damage repair or cell cycle control were exposed to compounds and growth inhibition was measured relative to vehicle treated controls. The strain used in this assay is mlh1 rad18

[1] = at 5.0 µM (retest, dose inferred, filed as 0.5)
[2] = at 50.0 µM (retest, dose inferred, filed as 5.0)

Question: Which results are given for `COC(=O)/C(C#N)=C\NC(=S)C(N)=S`?
Answer: growth inhibition [1]: 50%; growth inhibition [2]: 98% (active); growth inhibition (at 50.0 µM): 89.3% (active)

Question: With `COc1cc2c(cc1OC)[C@@H](Nc1ccc(C#N)cc1)C1COC(=O)[C@@H]1C2c1cc(OC)c(O)c(OC)c1` (some centres not stated) as the compound, how does the growth inhibition [1] read?
Answer: 9%

Question: And the growth inhibition [2]?
Answer: 94% (active)

Question: What about the growth inhibition (at 50.0 µM) of the same compound?
Answer: 86.7% (active)

Question: For `CN(C)CCCn1c2c3ccccc3ccc2c2oc(=O)c3ccccc3c21`, which growth inhibition [1] is on record?
Answer: -1%

Question: And the growth inhibition [2]?
Answer: 98% (active)

Question: What about the growth inhibition (at 50.0 µM) of the same compound?
Answer: 99.2% (active)

Question: With `CCC(C)COC(=O)Nc1cccc(Cl)c1` (configuration not stated) as the compound, how does the growth inhibition [1] read?
Answer: -9%

Question: What about the growth inhibition [2] of the same compound?
Answer: 69%

Question: What about the growth inhibition (at 50.0 µM) of the same compound?
Answer: 97.5% (active)

Question: With `O=C(CN(c1ccccc1)c1ccccc1)n1nnc2ccccc21` as the compound, how does the growth inhibition [1] read?
Answer: -21%

Question: What about the growth inhibition [2] of the same compound?
Answer: 87% (active)

Question: What about the growth inhibition (at 50.0 µM) of the same compound?
Answer: 70.2% (active)

Question: Which growth inhibition [1] does the source give for `CC(C)(CN1CCCCC1)C(=O)CC(SCCS(=O)(=O)O)c1ccccc1` (configuration not stated) here?
Answer: 17%

Question: What about the growth inhibition [2] of the same compound?
Answer: -1%

Question: And the growth inhibition (at 50.0 µM)?
Answer: 5.05%

Question: What does the source list for `CCCCS(=O)(=O)Nc1ccc(Nc2c3ccccc3nc3ccccc23)c(OC)c1`?
Answer: growth inhibition [1]: 78% (active); growth inhibition [2]: 97% (active); growth inhibition (at 50.0 µM): 84% (active)

Question: For `CCCCCCCSCC1C(=O)C23C(O)C1CCC2C12COC3(O)C(O)C1C(C)(C)CCC2O` (configuration not stated), which growth inhibition [1] is on record?
Answer: 50%

Question: What about the growth inhibition [2] of the same compound?
Answer: 94% (active)

Question: And the growth inhibition (at 50.0 µM)?
Answer: 88.8% (active)

Question: Which growth inhibition [1] does the source give for `O=[N+]([O-])c1cccc2nc3ccccc3c(NCCCN3CCCCC3)c12` here?
Answer: 97% (active)

Question: What about the growth inhibition [2] of the same compound?
Answer: 99% (active)

Question: And the growth inhibition (at 50.0 µM)?
Answer: 98% (active)

Question: Which growth inhibition [1] does the source give for `CC(=O)O[C@H]1CC[C@@]2(C)C(=CC[C@@H]3C2CC[C@]2(C)C(=O)NC(=O)CC32)C1` (some centres not stated) here?
Answer: -17%

Question: What about the growth inhibition [2] of the same compound?
Answer: 3%

Question: And the growth inhibition (at 50.0 µM)?
Answer: -0.8%

Question: For `COc1ccc2cc3c4cc5c(cc4cc[n+]3cc2c1OC)OCO5`, which growth inhibition [1] is on record?
Answer: 63%

Question: What about the growth inhibition [2] of the same compound?
Answer: 97% (active)

Question: And the growth inhibition (at 50.0 µM)?
Answer: 97% (active)

Question: With `CCN(CC)C(=S)SC(=S)N(CC)CC` as the compound, how does the growth inhibition [1] read?
Answer: 14%

Question: What about the growth inhibition [2] of the same compound?
Answer: 73% (active)

Question: What about the growth inhibition (at 50.0 µM) of the same compound?
Answer: 92% (active)

Question: For `COC(=N)c1ccc(O)c(C)c1`, which growth inhibition [1] is on record?
Answer: -123%

Question: And the growth inhibition [2]?
Answer: -74%

Question: And the growth inhibition (at 50.0 µM)?
Answer: -6.9%

Question: Which growth inhibition [1] does the source give for `CN(C)/C(=N/C(=S)Nc1ccccc1)SCc1ccccc1` here?
Answer: -1%

Question: And the growth inhibition [2]?
Answer: 76% (active)

Question: What about the growth inhibition (at 50.0 µM) of the same compound?
Answer: 97.7% (active)
